TrxR1 inh: inhibitors of rat thioredoxin reductase 1; recombinant rTrxR1, NADPH fluorescence consumption, selenite substrate; 390,000 tested, 1% active; O89049; Potency, µM (highest dose often 114 µM), inactives show at the top dose activity change, negative = inhibition, most hits filed as inhibitors; also: potency is read from the fitted curve at half-maximal effect; nearly all actives have a fitted effect of over 65% in size
Target sequence (O89049 whole entry, looked up): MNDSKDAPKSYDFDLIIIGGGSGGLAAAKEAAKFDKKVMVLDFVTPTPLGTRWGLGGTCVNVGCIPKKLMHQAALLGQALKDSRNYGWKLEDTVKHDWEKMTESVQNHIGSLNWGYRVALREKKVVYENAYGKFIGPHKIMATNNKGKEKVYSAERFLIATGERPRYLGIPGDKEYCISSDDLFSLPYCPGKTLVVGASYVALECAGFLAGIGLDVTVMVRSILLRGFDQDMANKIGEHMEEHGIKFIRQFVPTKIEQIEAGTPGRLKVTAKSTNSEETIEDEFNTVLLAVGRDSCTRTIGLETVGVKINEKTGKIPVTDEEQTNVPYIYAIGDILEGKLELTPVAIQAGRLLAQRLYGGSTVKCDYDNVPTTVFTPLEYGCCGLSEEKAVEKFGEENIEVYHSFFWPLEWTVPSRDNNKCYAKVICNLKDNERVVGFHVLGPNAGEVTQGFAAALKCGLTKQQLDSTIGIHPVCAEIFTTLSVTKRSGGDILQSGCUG
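Rat TrxR1 (90 nM in the dispensed reagent) was pre-reduced with 400 uM NADPH for 5 min at room temperature, then incubated with compound for 15 min. After 400 uM selenite was added, NADPH fluorescence (Ex 340/Em 450 nm) was followed for 8 min.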
RORg inh: ROR gamma (mouse) transcription inhibition | P51450 | Drosophila S2 Gal4-RORgamma UAS-luciferase reporter, 20 h | Potency, µM (doses to about 53.6 µM), without a hit: at the highest dose activity change, negative = inhibition, hits mostly inhibitors | 310,000 tested, 5.4% active; also: potency is read from the fitted curve at half-maximal effect; nearly all actives have a fitted effect of over 60% in size
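Luciferase reporter read in Schneider cells carrying Gal4-RORγ (mouse) and UAS-Photinus luciferase; cells given compound 1 h before 700 uM copper sulfate induction, then incubated 20 h at ambient temperature.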
Coupling enz: inhibits coupling enzyme system, counter-screen for aldolase hits | coupling enzyme system counterscreen, AmpLite Red fluorescence | activity change, negative = inhibition, % at 58.2 µM, hits read low | 290,000 tested, 0.67% active | AID 2472; in the data active = activity change below about -30%
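Coupling enzymes only (glyceraldehyde-3-phosphate) + compound, at 57.5 uM final, 10 min RT; add substrate/coupling/AmpLite Red mix, 20 min RT; fluorescence ex 525/em 598 nm. Actives flag coupling-system interference.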
Gal4-VP16 FLuc: inhibits Gal4-VP16 luciferase reporter, ROR gamma counter-screen; Drosophila S2 Gal4-VP16 UAS-luciferase, luminescence, 20 h; Potency, µM (top dose mostly 53.6 µM), for the others: at the highest dose activity, negative = inhibition, most hits filed as inhibitors; 310,000 tested, 3.5% active; AID 2546;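 also: Gal4-VP16 expression switched on by copper sulfate through the metallothionein promoter; potency is read from the fitted curve at half-maximal effect; nearly all actives have a fitted effect of over 50% in size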
TrxR1 substrate: is turned over as a substrate by rat TrxR1 | O89049 | purified TrxR1 substrate turnover, NADPH consumption readout | Potency, µM (highest dose often 114 µM), for the others: at the highest dose activity change, negative = substrate turnover | 390,000 tested, 0.01% active; also: potency is read from the fitted curve at half-maximal effect; nearly all actives have a fitted effect of over 50% in size
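Rat TrxR1, dispensed at 90 nM, was prereduced with 400 uM NADPH (final) for 5 min at ~22 deg C, then incubated with compound 15 min before 400 uM selenite. A first-read NADPH fluorescence drop versus no-compound background flagged substrates.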
GALK inh: galactokinase (human) inhibition | P51570 | Purified GALK, Kinase-Glo residual ATP luminescence | Potency, µM (series often up to 57.5 µM), for inactives: top-dose activity change, negative = inhibition, actives largely listed as inhibitors | 270,000 tested, 0.007% active; also: potency is read from the fitted curve at half-maximal effect
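The enzyme phosphorylates galactose (100 uM) using ATP (35 uM); inhibition is detected as higher residual ATP, quantified by bioluminescence after 1 h reaction at room temperature, pH 8.0.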
Starred values were filed as active, the others as inactive; ? = inconclusive; · = no result shown; [ ] = another dose, or the depositor's remark. A selection: hits, their analogues and other compounds. The true share with any hit is near 5.9%. Unless noted, calls follow the shape of the dose curve; as a rule, active = well fitted curve in the direction sought with a large enough effect; inconclusive = small, poorly fitted or top-dose-only effect, or another doubt; inactive = no such curve, though single readings can be large; an effect the other way counts as inactive or inconclusive. % is scaled to controls: 0 for no effect and ±100 for the full control effect.

SMILES	TrxR1 inh	RORg inh	Coupling enz	Gal4-VP16 FLuc	TrxR1 substrate	GALK inh
Oc1ccccc1-c1nc(/C=C/c2ccccc2Cl)nn1-c1ccccc1	12%	·	·	·	10%[11.4 µM]	·
COc1cccc(NC(=O)c2cccc(Cl)c2)c1	1%	·	·	·	-1%	·
O=[N+]([O-])c1ccc(N/N=C/c2sc(N3CCOCC3)nc2-c2ccccc2)c(S(=O)(=O)Nc2ccc(Cl)cc2)c1	-31%	?	-5	3.2µM*	-17%	-3%
CN(Cc1ccccc1)S(=O)(=O)c1cccc2cccnc12	12%	27%	-31*	0%	0%	2%
COC(=O)c1cc(-c2ccc(C)o2)nc2ccccc12	32µM*	?	-3	?	2%	3%
CCCCCCCCN[C@@H](C)[C@H](O)c1ccc(SC(C)C)cc1	·	?	-1	-6%[17 µM]	·	·
Cc1oc2c(c1C(=O)c1ccc(Cl)cc1)C(=O)C(=O)c1ccccc1-2	2%	5.6µM*	-79*	6.3µM*	79µM*	-1%
CC1CN(C(=S)NC(=O)c2cccc([N+](=O)[O-])c2)CC(C)O1 (stereo not given)	1%[57.1 µM]	0.5µM*	0	1.3µM*	-7%	-4%
O=C(Nc1sc2c(c1C(=O)Nc1ccccc1)CCC2)c1ccc(Br)cc1	56µM*	·	·	·	3%	·
COC(=O)c1ccccc1NC(=S)NC(=O)COc1ccc(C)cc1	-13%	·	·	·	-3%	·
COc1ccccc1/C=N/NC(=O)CC(=O)Nc1ccc(Cl)c(Cl)c1	8%[57.1 µM]	13%	·	1%	3%[57.1 µM]	-1%
COc1ccc2oc(-c3ccc(O)cc3)cc(=O)c2c1	·	25µM*	1	25µM*	·	·
CCOC(=O)C1CCCN(C/C(O)=C(\C#N)c2nc(-c3ccc(Cl)cc3)cs2)C1 (stereo not given)	23%	22µM*	1	?	9%[57.1 µM]	-1%
COc1cc(/C=N/Nc2nc3ccccc3s2)ccc1OC(=O)c1ccccc1F	-1%	?	-2	?	-10%	-1%
COc1cc2c(cc1OC)CN(C(=O)CCC(=O)c1ccc(F)cc1)CC2	4%	·	·	·	2%	·
COc1ccc(C(=O)Nc2ccccc2C(=O)N/N=C/c2ccco2)cc1	3%	2µM*	-4	10µM*	-2%	9%
Cc1ccc(OCC(=O)NNC(=S)NC(=O)C2CCCCC2)c(C)c1	-20%	10µM*	·	-16%	-9%	-3%
OCCC1CN(Cc2ccon2)CCN1CCc1ccccc1 (stereo not given)	12%	-22%	1	-6%	-3%	-2%
CN1CCN(c2ncc3nc(-c4cccs4)c(=O)n(Cc4cccs4)c3n2)CC1	·	13µM*	3	?	·	·
O=C(COc1ccc(Cl)cc1)c1ccc(O)cc1O	2%	0.16µM*	-1	1.4µM*	-7%	-6%
Cc1sc2nc(CN3CCOCC3)nc(Cl)c2c1C	-18%	?	1	21%	1%	2%
CCOc1cc(NC(=O)c2ccccn2)c(OCC)cc1NC(=O)c1ccccc1	22%[57.1 µM]	2%	0	-3%	2%[11.4 µM]	3%
CC(=O)N1CCN(c2ccc(NCc3ccc4c(c3)OCO4)cc2)CC1	?	28%	-33*	-6%	3%	0%
Cc1ccccc1NC(=O)/C=C/c1ccc([N+](=O)[O-])s1	-27%	4.5µM*	-1	3.2µM*	-9%	0%
Cc1cccc(C)c1NC(=S)NC(C)CCc1ccccc1 (stereo not given)	3%[57.1 µM]	2.2µM*	0	4.5µM*	7%[57.1 µM]	1%
CCOc1cc(C2c3c(n[nH]c3C)C(=O)N2c2ccc(Br)cc2)ccc1O (stereo not given)	?	?	-1	-27%	5%	-1%
Cc1cc(=O)oc(C)c1C(=O)N1CCCc2ccccc21	-8%	-10%	1	-5%	-6%	-4%

Source: PubChem
